Consider 22 compounds from PubChem BioAssay.

The subject of assay [1] is HIV-1 integrase (multimerization). As to the kind of experiment: stimulation of HIV-1 integrase oligomerization – biochemical, TR-FRET, counter-screen for LEDGF/p75 integration inhibitor project (AID 1053131; in the data active = activation above about 8.9%). To be noted: TR-FRET HIV-1 integrase multimerization, at 7.7 µM, active compounds read high.
Assay [2] in a line: compounds disturbing TR-FRET signal readout – biochemical, HIV-1 IN multimerization, artefact control for LEDGF/p75-dependent integration inhibitor project, confirmation (AID 1053135).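 Note: 0% = integrase with antibodies and DMSO and 100% = antibodies without integrase.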 To be noted: TR-FRET optical interference counterscreen, at 7.7 µM, active compounds read high. (In TR-FRET formats the signal depends on donor and acceptor labels being close together.)
Assay [3] relates to HIV-1 integrase / human LEDGF/p75 complex. As to the kind of experiment: blockers of LEDGF/p75-dependent integrase activity – biochemical, TR-FRET, confirmation (AID 1053136; in the data active = inhibition above about 14%). To be noted: TR-FRET LEDGF/p75-dependent HIV-1 integration, at 3.7 µM, active compounds read high.
Assay [4] concerns Fam108b (Abhd17b) serine hydrolase [Mus musculus]. As to the kind of experiment: inhibition of Fam108b (Abhd17b) hydrolase – biochemical, fluorescence polarization, triplicate, counter-screen for RBBP9 inhibitor project, confirmation (AID 1978;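 active = inhibition above a limit from the primary screen, the mean over all compounds plus 3 SD, cut at about 19% in these data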;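 note: 0% = median of active Fam108b wells and 100% = catalytically dead S170A mutant; inhibitors free the probe so polarization falls as inhibition rises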). To be noted: recombinant Fam108b, FP-Rh probe fluorescence polarization; at 9.51 µM; active compounds read high. (Polarisation of emitted light reports the rotation of a fluorescent probe.)

For assay [5], the target named is Glutathione S-transferase omega-1 (Homo sapiens) (UniProt P78417). As to the kind of experiment: recombinant GSTO1 blockers, retest – biochemical, fluorescence polarization, triplicate, counter-screen for RBBP9 inhibitor project, confirmation (AID 2176;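 active = inhibition above the primary screen's cutoff, its mean inhibition plus 3 SD, cut at about 35% in these data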;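 note: loss of polarization as inhibitors block binding of rhodamine sulfonate ester activity probe; 0% = GSTO1 with DMSO and 100% = wells lacking GSTO1 enzyme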). To be noted: recombinant GSTO1, probe fluorescence polarization; at 5.96 µM; active compounds read high.
Assay [6] deals with Protein-arginine deiminase type-4 (Homo sapiens) (UniProt Q9UM07). As to the kind of experiment: protein arginine deiminase 4 blockade, retest – biochemical, fluorescence polarization, confirmation (AID 488796;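 active = mean inhibition across replicates above the hit cutoff set by the earlier primary screen, cut at about 15% in these data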;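 note: inhibitors block active-site labeling by the probe so polarization falls; 0% = PAD4 with probe and DMSO and 100% = probe without PAD4 enzyme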). To be noted: recombinant PAD4, RCA probe fluorescence polarization; at 6.36 µM; active compounds read high.
In assay [7] the target is Oxysterols receptor LXR-beta (Homo sapiens) (UniProt P55055). As to the kind of experiment: nonspecific reporter activation via LXR – cell-based, luminescence, HEK293, H. contortus campaign, counter-screen for hcDAF-12 agonist project, confirmation (AID 743027;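 active = mean percent activation of the reporter above a cutoff set as the average over tested compounds plus their standard deviation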). To be noted: HEK293 Gal4-LXR tk-luc reporter, 24 h, at 6.8 µM, active compounds read high, normalized: DMSO 0%, positive control 100%. A general note: A counterscreen serves to expose hits that act by an unwanted route or on another target.

For assay [8], the system named is Nuclear hormone receptor DAF-12 (Haemonchus contortus). As to the kind of experiment: hcDAF-12 luciferase reporter activation, retest – cell-based, luminescence, HEK293, lit1-tk-luc, triplicate, confirmation (AID 743032;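 active = mean activation across triplicate tests above the threshold derived from the earlier primary screen, cut at about 5.5% in these data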;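 note: 0% = DMSO only wells and 100% = 3 µM Δ7-dafachronic acid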). To be noted: HEK293 hcDAF-12 lit1-tk-luc reporter, at 6.8 µM, active compounds read high, % of Δ7-dafachronic acid response.
The target of assay [9] is Platelet-activating factor acetylhydrolase (Homo sapiens) (UniProt Q13093). As to the kind of experiment: inhibition of plasma PAF acetylhydrolase – biochemical, fluorescence polarization, human, confirmation (AID 463230;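 active = mean inhibition of the triplicate above the hit cutoff set for the earlier primary screen, cut at about 25% in these data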;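 note: 0% = enzyme with DMSO and 100% = wells lacking pPAFAH enzyme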). To be noted: recombinant pPAFAH, FP-Rh probe fluorescence polarization; at 3.39 µM; active compounds read high.
Assay [10] can be described thus: reduced OD of T4-infected AddAB+ E. coli – absorbance, E. coli V3065, T4 phage, triplicate, AddAB inhibitor project, confirmation (AID 488942;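 active = mean inhibition above a set limit taken from the earlier primary screen, cut at about 13% in these data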;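 note: higher means less bacterial growth since AddAB block lets phage replicate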). To be noted: E. coli V3065 expressing H. pylori AddAB, at 11.9 µM, active compounds read high, T4 phage with gene 2 nonsense mutations.
Assay [11] is described as follows: reduced OD of phage-infected RecBCD+ V66 E. coli – absorbance, mutant T4 phage, counter-screen for AddAB inhibitor project (AID 488955;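 active = mean inhibition above the mean of solvent-only control wells plus 3 SD, cut at about 4% in these data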;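 note: optical density read after an 18 h incubation at 37 °C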). To be noted: OD growth, at 11.9 µM, active compounds read high.
Assay [12] is described as follows: bacterial growth inhibitors – absorbance, counter-screen for AddAB inhibitor project, confirmation (AID 488956; in the data active = inhibition above about 25%). To be noted: bacterial viability, absorbance (AddAB counterscreen); at 11.9 µM; active compounds read high.
Assay [13] is described as follows: reduced OD of V66 E. coli with T4 gene 2 phage – absorbance, RecBCD inhibitor project, confirmation (AID 651982;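 active = mean inhibition over triplicates exceeding the hit threshold derived in the original primary screen, cut at about 11% in these data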). To be noted: E. coli V66 + T4 2- phage, growth OD; at 11.9 µM; active compounds read high.
Assay [14] is described as follows: bacterial growth inhibition – absorbance, high throughput, counter-screen for RecBCD inhibitor project (AID 651983; in the data active = inhibition above about 20%;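 note: E. coli strain V66 grown with compound alone and no phage infection; 0% = bacteria with DMSO vehicle only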). To be noted: E. coli viability, absorbance (OD) growth; at 11.9 µM; active compounds read high.
A short description of assay [15]: reduced optical density, T4-challenged addAB+ bacteria – absorbance, E. coli V3065, T4 phage, counter-screen for RecBCD inhibitor project, confirmation (AID 651984;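 active = mean inhibition above the solvent-only control wells' mean plus 3 SD, cut at about 22% in these data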;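 note: higher means less bacterial growth from phage killing when AddAB is blocked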). To be noted: E. coli expressing H. pylori AddAB + T4 phage, OD growth; at 11.9 µM; active compounds read high; gene 2 mutant T4, recBCD-deleted host.
A short description of assay [16]: BSA probe fluorescence interference – biochemical, TAMRA-labeled BSA, counter-screen for TCR-CD3 interaction inhibitor project (AID 652035; in the data active = inhibition above about 23%;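 note: 0% = buffer low control and 100% = reference high control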). To be noted: TAMRA-labeled BSA probe fluorescence counterscreen; at 9.4 µM; active compounds read high.
Assay [17] deals with T-cell receptor (TCR)-CD3 interaction, human. As to the kind of experiment: blockers of TCR binding to CD3 – biochemical, fluorescence, TAMRA-labeled TCR probe, confirmation (AID 652036; in the data active = inhibition above about 19%). To be noted: TAMRA-labeled TCR probe fluorescence binding assay; at 9.4 µM; active compounds read high.
The target in assay [18] is (Lyso)-N-acylphosphatidylethanolamine lipase (Mus musculus) (UniProt Q8VD66). As to the kind of experiment: mouse ABHD4 hydrolase blockers, triplicate – biochemical, fluorescence polarization, confirmation (AID 720658;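 active = mean inhibition across replicates above the hit cutoff set in the primary screen, cut at about 30% in these data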;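 note: 0% = wild-type ABHD4 with DMSO and 100% = catalytically dead S159A mutant with DMSO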). To be noted: purified mABHD4, FP-Rh probe fluorescence polarization; at 8.92 µM; active compounds read high.
Assay [19] deals with Nuclear receptor coactivator 1 (Homo sapiens) (UniProt Q15788). As to the kind of experiment: NCOA1 GAL4-fusion reporter inhibition – cell-based, luminescence, quadruplicate, confirmation (AID 588820;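 active = mean inhibition above 46.68%, the untreated control wells mean plus 3 SD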;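 note: 0% = DMSO wells and 100% = gossypol 36 µM treated wells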). To be noted: HEK293 GAL4-SRC1 luciferase reporter, at 3.6 µM, active compounds read high.
Assay [20] is described as follows: repression of VP16-driven luciferase reporter – cell-based, luminescence, high throughput, counter-screen for SRC1 inhibitor project (AID 588824; in the data active = inhibition above about 25%). To be noted: cell-based VP16 transactivation luciferase luminescence; at 3.6 µM; active compounds read high.
For assay [21], the target named is Bcl-2-like protein 1 (Homo sapiens) (UniProt Q07817). As to the kind of experiment: Bcl-xL BH3-peptide displacement, hit confirmation – biochemical, fluorescence polarization, counter-screen for MCL1 inhibitor project (AID 2166;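 active = inhibition above a cutoff equal to the mean inhibition of all tested compounds plus 3 SD, cut at about 30% in these data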). To be noted: GST-Bcl-xL / FITC-Bim BH3 peptide FP binding; at 10.9 µM; active compounds read high.
In assay [22] the target is Induced myeloid leukemia cell differentiation protein Mcl-1 (Homo sapiens) (UniProt Q07820). As to the kind of experiment: MCL1-BIM peptide interaction disruptors – biochemical, fluorescence polarization, triplicate, confirmation (AID 2168;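 active = inhibition above the average of all tested compounds plus 3 SD, cut at about 40% in these data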;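 note: 0% = DMSO wells and 100% = unlabeled Bim-BH3 control peptide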). To be noted: GST-MCL1 / FITC-Bim-BH3 fluorescence polarization; at 10.9 µM; active compounds read high.
Assay [23] has as its target Serine protease HTRA1 (Homo sapiens) (UniProt Q92743). As to the kind of experiment: confirming inhibition of human HTRA1 – biochemical, fluorescence polarization, confirmation (AID 540248;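 active = mean inhibition over three repeats above a set limit taken from the earlier primary screen, cut at about 37% in these data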;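 note: 0% = HTRA1 with DMSO and 100% = wells lacking HTRA1; inhibitors block probe binding so polarization drops and inhibition rises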). To be noted: recombinant HTRA1, FP-rhodamine activity-based probe, at 5.96 µM, active compounds read high.

Unmarked numbers belong to inactive results. The list shows a part of the results. The source made the active and inactive calls.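 Rule for the calls, unless noted: active = inhibition above the mean over all tested compounds plus 3 SD, which no compound reached; inactive = the rest.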

Chain of (Lyso)-N-acylphosphatidylethanolamine lipase (Mus musculus) (Q8VD66 whole entry, looked up, the tested form may be a part): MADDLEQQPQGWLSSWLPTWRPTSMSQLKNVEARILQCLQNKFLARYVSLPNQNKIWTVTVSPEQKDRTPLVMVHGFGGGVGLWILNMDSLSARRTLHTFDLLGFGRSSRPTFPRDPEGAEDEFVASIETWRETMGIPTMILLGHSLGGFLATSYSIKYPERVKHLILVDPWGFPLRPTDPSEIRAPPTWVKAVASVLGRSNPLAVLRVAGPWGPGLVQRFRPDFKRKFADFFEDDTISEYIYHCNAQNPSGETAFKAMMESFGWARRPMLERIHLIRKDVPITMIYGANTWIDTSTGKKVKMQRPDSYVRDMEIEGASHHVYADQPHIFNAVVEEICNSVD
Chain of Platelet-activating factor acetylhydrolase (Homo sapiens) (Q13093 whole entry, looked up): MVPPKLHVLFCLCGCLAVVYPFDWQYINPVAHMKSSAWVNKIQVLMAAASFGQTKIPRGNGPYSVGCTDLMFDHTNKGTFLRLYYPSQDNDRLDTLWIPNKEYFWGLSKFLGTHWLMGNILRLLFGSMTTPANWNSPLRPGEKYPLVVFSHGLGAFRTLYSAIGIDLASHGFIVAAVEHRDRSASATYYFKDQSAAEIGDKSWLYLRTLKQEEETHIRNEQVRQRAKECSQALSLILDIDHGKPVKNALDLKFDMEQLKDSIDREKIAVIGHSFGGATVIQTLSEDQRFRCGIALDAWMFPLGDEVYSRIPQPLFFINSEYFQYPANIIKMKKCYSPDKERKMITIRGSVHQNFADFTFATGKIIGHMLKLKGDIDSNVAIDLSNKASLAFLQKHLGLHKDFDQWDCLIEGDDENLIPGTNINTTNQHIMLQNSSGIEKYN
Chain of Protein-arginine deiminase type-4 (Homo sapiens) (Q9UM07 whole entry, looked up): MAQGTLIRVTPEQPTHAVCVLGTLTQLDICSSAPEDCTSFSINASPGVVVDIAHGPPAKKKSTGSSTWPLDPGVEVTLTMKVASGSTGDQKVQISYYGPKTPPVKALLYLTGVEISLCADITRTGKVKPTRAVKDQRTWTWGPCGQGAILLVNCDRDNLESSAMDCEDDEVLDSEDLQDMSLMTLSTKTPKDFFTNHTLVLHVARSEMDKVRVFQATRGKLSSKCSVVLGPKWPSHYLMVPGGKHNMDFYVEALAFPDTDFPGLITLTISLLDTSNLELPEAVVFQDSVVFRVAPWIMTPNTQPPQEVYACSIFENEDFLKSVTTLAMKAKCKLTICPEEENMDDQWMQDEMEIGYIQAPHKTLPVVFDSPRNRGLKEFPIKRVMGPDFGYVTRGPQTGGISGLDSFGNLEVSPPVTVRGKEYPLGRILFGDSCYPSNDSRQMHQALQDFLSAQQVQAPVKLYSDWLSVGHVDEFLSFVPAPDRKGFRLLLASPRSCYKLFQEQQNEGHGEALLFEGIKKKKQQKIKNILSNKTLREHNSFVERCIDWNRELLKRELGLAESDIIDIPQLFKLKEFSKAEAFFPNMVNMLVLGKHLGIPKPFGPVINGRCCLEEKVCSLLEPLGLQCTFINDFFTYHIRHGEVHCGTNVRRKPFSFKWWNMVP
Chain of Glutathione S-transferase omega-1 (Homo sapiens) (P78417 whole entry, looked up): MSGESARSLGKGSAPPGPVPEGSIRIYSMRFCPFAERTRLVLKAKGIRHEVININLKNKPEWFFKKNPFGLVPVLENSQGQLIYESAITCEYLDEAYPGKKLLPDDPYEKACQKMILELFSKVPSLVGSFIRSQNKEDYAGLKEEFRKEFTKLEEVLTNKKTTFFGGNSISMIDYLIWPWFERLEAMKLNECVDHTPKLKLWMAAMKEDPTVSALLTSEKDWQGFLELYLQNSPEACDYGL
Chain of Induced myeloid leukemia cell differentiation protein Mcl-1 (Homo sapiens) (Q07820 whole entry, looked up): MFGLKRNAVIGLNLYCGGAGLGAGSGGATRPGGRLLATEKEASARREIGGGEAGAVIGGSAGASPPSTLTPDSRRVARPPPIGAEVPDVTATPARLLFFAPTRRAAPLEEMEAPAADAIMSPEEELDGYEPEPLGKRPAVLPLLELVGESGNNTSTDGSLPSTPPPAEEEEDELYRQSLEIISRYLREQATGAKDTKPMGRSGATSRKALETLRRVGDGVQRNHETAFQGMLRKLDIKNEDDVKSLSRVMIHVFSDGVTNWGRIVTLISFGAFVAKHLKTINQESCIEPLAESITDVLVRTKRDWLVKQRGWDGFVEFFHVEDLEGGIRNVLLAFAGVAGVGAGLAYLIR
Chain of Bcl-2-like protein 1 (Homo sapiens) (Q07817 whole entry, looked up): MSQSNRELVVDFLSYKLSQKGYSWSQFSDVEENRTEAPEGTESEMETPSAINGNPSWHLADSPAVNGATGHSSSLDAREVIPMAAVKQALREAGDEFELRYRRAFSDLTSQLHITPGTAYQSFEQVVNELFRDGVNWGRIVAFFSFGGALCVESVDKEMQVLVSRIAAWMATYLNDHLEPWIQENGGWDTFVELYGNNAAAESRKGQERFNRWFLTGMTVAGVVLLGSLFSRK
Chain of Oxysterols receptor LXR-beta (Homo sapiens) (P55055 whole entry, looked up, the tested form may be a part): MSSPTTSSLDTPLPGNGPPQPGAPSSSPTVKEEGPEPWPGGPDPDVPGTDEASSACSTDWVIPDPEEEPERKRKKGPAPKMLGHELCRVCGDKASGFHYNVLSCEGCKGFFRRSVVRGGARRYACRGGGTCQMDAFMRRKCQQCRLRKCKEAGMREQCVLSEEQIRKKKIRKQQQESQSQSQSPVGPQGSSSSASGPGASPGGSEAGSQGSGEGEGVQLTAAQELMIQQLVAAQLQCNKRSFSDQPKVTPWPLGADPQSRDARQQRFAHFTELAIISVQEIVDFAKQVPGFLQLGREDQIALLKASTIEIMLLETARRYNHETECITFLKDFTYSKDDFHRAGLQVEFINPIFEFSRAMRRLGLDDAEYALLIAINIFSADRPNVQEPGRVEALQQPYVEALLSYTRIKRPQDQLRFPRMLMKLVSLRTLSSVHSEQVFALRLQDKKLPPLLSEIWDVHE
Chain of Nuclear receptor coactivator 1 (Homo sapiens) (Q15788 whole entry, looked up, the tested form may be a part): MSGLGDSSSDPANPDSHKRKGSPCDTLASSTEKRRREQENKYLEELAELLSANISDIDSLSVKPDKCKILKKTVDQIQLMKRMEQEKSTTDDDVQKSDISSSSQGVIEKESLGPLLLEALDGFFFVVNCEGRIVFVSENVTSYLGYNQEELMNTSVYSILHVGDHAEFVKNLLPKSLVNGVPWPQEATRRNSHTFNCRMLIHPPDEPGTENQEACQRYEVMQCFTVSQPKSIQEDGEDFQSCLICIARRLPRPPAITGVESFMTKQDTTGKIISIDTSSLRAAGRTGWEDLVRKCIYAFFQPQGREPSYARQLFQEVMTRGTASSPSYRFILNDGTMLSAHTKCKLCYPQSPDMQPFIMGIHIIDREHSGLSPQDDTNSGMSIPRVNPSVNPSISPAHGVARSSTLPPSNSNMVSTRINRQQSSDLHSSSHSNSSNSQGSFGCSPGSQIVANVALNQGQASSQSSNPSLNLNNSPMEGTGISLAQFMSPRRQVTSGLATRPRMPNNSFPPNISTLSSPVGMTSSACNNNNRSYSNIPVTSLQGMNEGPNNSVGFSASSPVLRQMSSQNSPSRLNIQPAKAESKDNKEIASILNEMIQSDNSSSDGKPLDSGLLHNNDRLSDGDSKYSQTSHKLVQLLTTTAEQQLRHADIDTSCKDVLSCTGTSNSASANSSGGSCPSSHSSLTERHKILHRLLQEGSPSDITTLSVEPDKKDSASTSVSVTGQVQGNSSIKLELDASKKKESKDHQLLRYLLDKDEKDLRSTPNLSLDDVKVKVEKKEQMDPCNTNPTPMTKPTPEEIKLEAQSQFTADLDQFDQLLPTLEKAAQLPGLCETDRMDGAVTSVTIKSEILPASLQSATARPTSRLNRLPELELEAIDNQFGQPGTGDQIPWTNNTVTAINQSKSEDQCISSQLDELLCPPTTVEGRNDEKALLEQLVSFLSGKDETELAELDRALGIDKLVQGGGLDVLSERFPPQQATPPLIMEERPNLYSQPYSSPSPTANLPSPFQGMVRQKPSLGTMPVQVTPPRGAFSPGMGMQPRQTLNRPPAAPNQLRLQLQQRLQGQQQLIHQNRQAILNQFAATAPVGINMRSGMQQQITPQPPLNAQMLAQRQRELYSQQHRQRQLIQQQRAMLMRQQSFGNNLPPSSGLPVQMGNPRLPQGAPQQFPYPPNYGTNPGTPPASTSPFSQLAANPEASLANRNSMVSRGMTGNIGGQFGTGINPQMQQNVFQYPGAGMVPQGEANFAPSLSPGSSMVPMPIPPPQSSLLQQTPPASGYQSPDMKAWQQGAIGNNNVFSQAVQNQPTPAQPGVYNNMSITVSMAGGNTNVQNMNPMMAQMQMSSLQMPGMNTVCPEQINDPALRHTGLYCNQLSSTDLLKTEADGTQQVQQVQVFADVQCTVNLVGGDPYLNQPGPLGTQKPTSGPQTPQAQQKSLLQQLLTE

For orientation: inhibition means the relative decrease from the control value, in per cent. Take `Cc1ccc(C(=O)NC(=S)Nc2ccc3[nH]c(=O)[nH]c3c2)cc1C`: the activation in assay [1] is -3.75%. The inhibition is 19% in [2] and 14.8% (active) in assay [3].

With `COc1ccccc1C1C(C#N)=C(N)Oc2c1c(-c1ccccc1)nn2-c1ccccc1` (stereo not drawn), the inhibition in [4] was -8.81%; in assay [5] it was 12.6%; in [6], 2.3%; in [2], -4.34%; in assay [3], 1.22%. Moreover, the activation in [1] is 0.86%.

For the compound `CC(=O)OCC1(O)CC23CCC4c5ccoc5CCC4(C)C2CCC1C3` (stereo not drawn), in assay [1], the activation is 0.06%. The inhibition is -0.26% in [2] and 9.45% in assay [3].

On to `c1ccc(C2=Nc3cccc4cccc(c34)N2)cc1`, for which the inhibition in assay [4] is 6.39%; in assay [2], -16.1%; in assay [3], 8.24%. Moreover, the values for the activation in assay [7], in assay [8] and in assay [1] were -0.31%, 3.48% and 4.54%, respectively.

Turning to `Cc1cc(SCC(=O)NCCN2C(=O)CSC2=O)nc2ccccc12`, in assay [1], the activation is 0.99%. Further, the inhibition is -4.97% in [2] and 1.78% in assay [3].

As to `Cc1sc2nc(SCC(=O)c3ccc(O)c(O)c3)n(Cc3ccco3)c(=O)c2c1C`, in assay [1], the activation is 8.33%. For the same compound, the inhibition is -41.9% in assay [2] and 39.2% (active) in assay [3].

In the case of `Cc1ccc(-c2cnc(NC(=O)CCC(=O)N(C)Cc3ccccc3)n2C)cc1`, the activation in [1] is 0.12%. Further, the results for the inhibition in assay [2] and in assay [3] were -0.61% and -6.89%, respectively.

`CN(C)[C@@H]1C(=O)C(C(N)=O)=C(O)[C@@]2(O)C(=O)C3=C(O)c4c(O)ccc(Cl)c4[C@@H](O)[C@H]3C[C@@H]12`: the inhibition is 24.2% in assay [5]; -0.22% in assay [9]; 102% (active) in [10]; 100% (active) in assay [11]; 101% (active) in assay [12]; 102% (active) in assay [13]. Also, the inhibition in assay [14] was 104% (active); in [15], 102% (active); in [16], -3.91%; in assay [17], 1.29%; in assay [18], 17.2%; in assay [2] it was -24.2%. The inhibition in [3] was 1.42%. In addition, the activation in [1] is 6.8%.

In the case of `Cc1oc2c(c1C(=O)N1CCOCC1)C(=O)c1ccccc1C2=O`, the inhibition was 29.9% in assay [5]; -13.7% in assay [19]; 6.29% in assay [20]; 11.3% in assay [2]; 20.2% (active) in assay [3]. For the same compound, the activation in [1] was -2.24%.

For `O=C(NC1CCCCC1)N1CCc2[nH]c3ccccc3c2C1`, the activation in assay [1] is 1.36%. The inhibition in assay [2] is -6.83%; in assay [3], 2.35%.

On to `CCOc1cccc(=O)c2c(C)n(CC3CCCO3)c(C)c12` (stereo not drawn), for which the activation in assay [1] is 2.93%. In addition, the inhibition in assay [2] is -10.4%; in [3] it was 4.91%.

For the compound `C=CCn1c(=S)[nH]c2scc(-c3ccco3)c2c1=O`, the inhibition in [4] was 78.1% (active); in assay [21] it was 23.3%; in assay [22] it was 37.9%; in [9] it was 14.1%; in assay [2], -24.4%; in assay [3] it was 75.9% (active). Also, in assay [1], the activation is 4.85%.

`Cc1c(CC(=O)N2CCN(C(=O)C3COc4ccccc4O3)CC2)c(=O)oc2c(O)c(O)ccc12` (stereo not drawn): the inhibition in assay [21] is 69.1% (active); in [22] it was 89% (active); in assay [9] it was 78.1% (active); in assay [23] it was 88.8% (active); in [16], -7.93%; in [17], 60.5% (active). Moreover, the figures for the inhibition in assay [18], in assay [2] and in assay [3] were 16%, -84.6% and 86.8% (active), respectively. In addition, the activation in [1] is 16.8% (active).

For the compound `Clc1ccc(C2=CSC3=Nc4cccc5cccc(c45)N23)cc1`, the inhibition in assay [5] is 85.1% (active); in assay [6], -2.56%; in assay [23], 13.7%; in assay [18], 37.5% (active); in [2], -8.94%; in assay [3] it was 24.5% (active). Further, the activation in assay [1] is 2.48%.

Take `CN(Cc1ccc(F)cc1)C(=O)CN1C(=O)c2ccccc2S1(=O)=O`: in [1], the activation was -1.2%. Besides, the figures for the inhibition in assay [2] and in assay [3] were 4.33% and -12.2%, respectively.

For `Oc1ccc(N=Cc2sc3ccccc3c2Cl)cc1`, the inhibition in assay [5] was 12.2%; in assay [6], 3%; in [23], 50.3% (active); in assay [16] it was 13.2%; in [17], 7.56%; in assay [18], -6.63%. Further, the inhibition is -37.1% in assay [2] and 55.2% (active) in assay [3]. Moreover, the activation in assay [1] is 10.4% (active).

Turning to `COc1ccc(C2CC(c3cccs3)=NN2C(=O)COC(=O)c2cc3ccccc3cc2O)cc1OC` (stereo not drawn), the activation in assay [1] is -0.23%. Further, the inhibition in assay [2] was 1.12%; in assay [3] it was -6.48%.

For the compound `CCCCNC(=O)OC1CC2CC1[C@H]1CCCCN1C2=O` (stereo partly drawn), the activation in [1] is -0.71%. The inhibition is 3.63% in [2] and -1.12% in [3].

With `COc1cc(NC(=O)COC(=O)c2ccc([N+](=O)[O-])s2)cc(OC)c1OC`, the activation in assay [1] was -0.28%. In addition, the results for the inhibition in [2] and in assay [3] were 1.01% and 51.5% (active), respectively.

Regarding `COc1ccccc1-c1cc(C(=O)NCCCn2ccnc2)no1`, the activation in assay [1] is 1.02%. For the same compound, the inhibition in assay [2] was -3.78%; in [3], -0.05%.

Take `Cc1cc(Oc2ccc(Cl)cc2)nc(SCC(=O)c2ccccc2)n1`: in [1], the activation was -0.31%. Moreover, the inhibition in assay [2] is 1.56%; in [3], -0.68%.

On to `Cc1ccc(N=C2NC(=O)/C(=C/C=C/c3ccco3)S2)cc1C`, for which the inhibition is 31.1% (active) in assay [9], -49.5% in assay [2] and 45.2% (active) in [3]. For the same compound, in [1], the activation was 13.8% (active).
